In all, about 69,000 compounds went through this assay and about 420 (0.61%) showed an effect of 50% or more. Many of the other results were omitted from the sample, so strong results are more common in it than they were.
What follows are compounds tested against T1, Histidine--tRNA ligase (Leishmania infantum) (UniProt A4I591) (assay: Leishmania infantum Histidine tRNA synthetase (LdHisRS)). Conditions: 30 µM.
T1 sequence (whole entry): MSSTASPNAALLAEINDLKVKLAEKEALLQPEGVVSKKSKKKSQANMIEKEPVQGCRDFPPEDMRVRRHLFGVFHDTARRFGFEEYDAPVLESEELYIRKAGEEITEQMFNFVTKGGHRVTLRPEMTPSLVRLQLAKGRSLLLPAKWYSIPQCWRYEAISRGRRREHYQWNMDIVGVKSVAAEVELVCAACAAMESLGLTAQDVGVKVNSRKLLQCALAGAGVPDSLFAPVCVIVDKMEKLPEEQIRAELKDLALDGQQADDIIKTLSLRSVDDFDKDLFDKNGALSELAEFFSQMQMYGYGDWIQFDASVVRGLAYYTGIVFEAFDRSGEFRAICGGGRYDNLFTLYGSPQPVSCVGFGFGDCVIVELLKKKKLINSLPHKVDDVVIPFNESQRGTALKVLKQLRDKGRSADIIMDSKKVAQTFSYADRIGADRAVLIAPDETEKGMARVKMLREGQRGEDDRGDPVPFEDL
Type: functional
Design: scale not given: in the data most compounds retested in dose-response had high values

| SMILES | Percent Effect [%] |
| --- | --- |
| O=C(c1ccco1)N1CCO[C@@H]2CN(c3ccccc3)CC[C@@H]2C1 | 32 |
| O=C(C1=NN(Cc2ccccc2)c2ccccc2S1(=O)=O)N1CCCC1 | 53.9 |
| Cn1ccc2c(-c3cc(N4CCOCC4)ncn3)ccnc21 | 9.52 |
| CCCN1C[C@H]2CC[C@@H]1CN(c1nnc(C(C)C)s1)C2 | -42.9 |
| COc1cccc(N2CCN(Cc3ccc4occc4c3)CC2=O)c1 | 13.5 |
| CN1C[C@H]2CN(Cc3cccc(OC(F)(F)F)c3)CCN2C1=O | 21.6 |
| Nc1nccc(C2CN(Cc3ccc(-c4ccccc4C(=O)O)o3)C2)n1 | 54.9 |
| Cc1ccc(C)n1-c1ccc(C(=O)NCCNc2ncccn2)cc1 | 53 |
| CNC(=O)CN1CC[C@H]2CN(C(=O)c3ccccc3F)C[C@H]2C1 | 16.7 |
| CN(C)C(=O)CO[C@H]1CN(Cc2nccs2)[C@@H]2COC[C@H]12 | 9.91 |
| c1cnn(CCCO[C@@H]2CC[C@H]3[C@H]2OCCN3CC2CCOCC2)c1 | 13.9 |
| CC(C)(C)c1cc(CN2C[C@H]3CC[C@@H]2CN(Cc2cscn2)C3)n[nH]1 | 11.5 |
| Cc1oncc1C(=O)N1CC[C@H]2[C@@H]1CCC(=O)N2CC1CC1 | 0 |
| Cc1cc(NC(=O)CCc2ccsc2)n(C)n1 | 18.3 |
| CCOC(=O)c1n[nH]cc1-c1cncn1CCCn1nc(C)cc1C | 13.1 |
| Cc1nn(C)c(C)c1-c1cc(-c2cnn(C)c2C2CC2)c(C#N)c(N)n1 | 19 |
| CCC1CN(CCC(=O)N(C)C)CCN1CCOC (stereo not drawn) | 50 |
| CCC(=O)Nc1cc(Br)cnc1OCC(F)(F)F | 14 |
| NC(=O)N1C[C@H](NC(=O)c2cscn2)[C@@H]2OCCC[C@@H]21 | 13.6 |
| O=C(C1CCCCC1)N1C[C@@H]2CCN(c3cnccn3)C[C@@H]2C1 | 46.8 |
| CS(=O)(=O)NC[C@]12COC[C@H]1CN(C(=O)c1cnccn1)C2 | -2.65 |
| COCCN1C[C@H]2CC[C@@H]1CN(C(=O)CCc1n[nH]c(C)c1C)C2 | 13.9 |
| Cc1cnccc1NC(=O)CCc1ccsc1 | 9.33 |

| SMILES | Percent Effect [%] |
| --- | --- |
| COCc1nc2cc3c(cc2c(=O)o1)OCCCO3 | 15.7 |
| O=C(c1ccnnc1)N1C[C@@H](OCc2cccnc2)[C@H]2OCCC[C@H]21 | 22.9 |
| c1cnc(N2CCO[C@H]3[C@H](OCc4cccnc4)CC[C@@H]32)nc1 | -9.73 |
| O=C1CO[C@H]2CN(S(=O)(=O)c3ccccc3)C[C@H]2N1Cc1ccccc1 | 25 |
| COc1cccc(CNc2nc(C)cc(C)n2)c1OC | 21.9 |
| Cc1ccc(S(=O)(=O)NC(CO)CC(C)C)cc1N(C)C (stereo not drawn) | 43.4 |
| COCCN1CCC2(CC1)CN(CCn1cccn1)C(=O)CO2 | 16.2 |
| Cn1cc(NC(=O)N2CCC(Cc3ccccc3)CC2)ccc1=O | 101 |
| Cc1oncc1C(=O)N[C@@H]1CN(Cc2ccco2)C[C@@H]2CCCO[C@@H]21 | 4.54 |
| N#CCCSc1sc2c(O)cc(O)nc2c1C#N | 74.2 |
| Cc1cccc(CN2C[C@@H]3CN(C(=O)c4ccsc4)C[C@@H]3C2=O)n1 | 28.6 |
| NCC(c1ccc(Cl)cc1)N1CCc2sccc2C1 (stereo not drawn) | 13.7 |
| c1cnc(N2CCN(C3CCC[C@@H]4CN(CC5CC5)C[C@H]34)CC2)nc1 (stereo partly drawn) | 2.86 |
| O=C1CC2(CCN(Cc3ccc(C(F)(F)F)nc3)CC2)CN1 | 15.4 |
| O=C1CC(c2ccc(C(=O)O)cc2)c2ncn(-c3ccccc3F)c2N1 (stereo not drawn) | 51.7 |
| Cc1nc(CN2C(=O)CC[C@H]3[C@@H]2CCN3C(=O)c2ccsc2)cs1 | 16.5 |
| c1cncc(NCCNC2CCSC2)c1 (stereo not drawn) | 62.9 |
| COc1ccc(-n2cc(CCO)cn2)cc1C | 69.6 |
| c1ccc(-n2ccc(CNCC3CCCN3c3cccnn3)n2)cc1 (stereo not drawn) | 25.4 |
| COc1cccn(CC(=O)N(C)CCCOc2c(C)cccc2C)c1=O | 110 |
| CN1[C@H](Cn2cncn2)C[C@@H]2CN(C3CCOCC3)CC[C@@H]21 | 20 |
| CN(Cc1ccsc1)C(=O)Nc1ccc(=O)n(C)c1 | 123 |
| CCC1CN(CC(=O)NCCN2CCCCCC2)c2ccccc2S1 (stereo not drawn) | 51.1 |

| SMILES | Percent Effect [%] |
| --- | --- |
| CS(=O)(=O)N1C[C@@H]2CC[C@H](C1)N(C(=O)Cn1ccc3ccccc31)C2 | 11.6 |
| COc1ccc(CNCCC(=O)N2CCc3sccc3C2)cc1O | 26.9 |
| O=C(CC1CC1)N1C[C@@H]2CN(c3ccccc3)C(=O)[C@@H]2C1 | 21.1 |
| COCCn1cc(NCc2cn(C)nc2-c2ccncc2)cn1 | 51.8 |
| O=C(c1cnccn1)N1C[C@@H]2CC[C@H](C1)N(C(=O)Cc1ccsc1)C2 | 12.3 |
| COCc1nc(CN2CCOC(CNc3cccnn3)C2)cs1 (stereo not drawn) | 35.1 |
| NC(=O)c1ccc(N2CCCCC2)c(NC(=O)c2ccc(F)cc2F)c1 | 18.3 |
| CN1CCO[C@@H]2CN(S(=O)(=O)c3ccc(F)cc3)CC[C@@H]2C1 | 17.9 |
| Cc1c(-c2c(-c3ccccc3)ncn2[C@H](CO)C(=O)O)cnn1C | 7.85 |
| O=C(C[C@@H]1COC[C@H]2CN(Cc3ccccc3)C[C@@H]12)N1CCCC1 | 23.1 |
| O=C(C1CCOCC1)N1CCO[C@H]2[C@H](Oc3ccccn3)CC[C@@H]21 | -1 |
| CC(C)NC(=O)N1CC[C@@H]2CN(Cc3ccccc3)S(=O)(=O)[C@@H]2CC1 | 1.5 |
| CCCN(C(=O)c1ccc(-n2ccnn2)cc1)c1cccnc1 | 11.1 |
| CCCS(=O)(=O)N1C[C@H](N(C)Cc2ccco2)[C@@H]2OCCC[C@@H]21 | 9 |
| CC(C)CNC(=O)N1C[C@H]2C[C@H](C(=O)NCc3ccccc3)[C@@H](C1)O2 | 14.6 |
| O=C1COC2(CCN(Cc3ccoc3)CC2)CN1CCn1cccn1 | 21.4 |
| c1cnc(N2CCO[C@H]3CN(CC4CCCC4)C[C@H]32)cn1 | 9.91 |
| COCCN1C(=O)[C@H]2CC[C@@H]1CN(Cc1nnc(C3CC3)o1)C2 | -2.04 |
| CSCCCN1C(=O)CC[C@H]2CN(Cc3ncc[nH]3)CC[C@H]21 | 1.33 |
| CN(C)CC(=O)N1CCCC1c1ccccn1 (stereo not drawn) | 8.63 |
| Cc1noc(C)c1CN1CC[C@H]2OCC[C@@H](C(=O)N3CCCO3)[C@H]2C1 | 20 |
| CN(C)S(=O)(=O)N1CC[C@]2(O)CCN(c3nccs3)C[C@@H]2C1 | 20 |

Source: ChEMBL document CHEMBL3988442, “University of Dundee, Small-Polar-MMV Screening Library” (2021)
